# Bioassay records: PubChem BioAssay, Sanford-Burnham Center for Chemical Genomics
# FAS TE block: FAS thioesterase (human) inhibition; AID 602261; 360,000 tested, 0.67% active; inhibition, % at 15 µM; P49327; recombinant FAS-TE, OMFH fluorogenic substrate, fluorescence endpoint;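 active means compounds whose normalised, plate-corrected inhibition of enzyme fluorescence in the single-dose primary screen is 50% or more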;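 further: 0% = DMSO with enzyme and 100% = substrate without enzyme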
# aDG glyco act: increases alpha dystroglycan glycosylation. 360,000 tested, 0.22% active. Pro5-aDG cells, alpha-DG glycosylation AlphaScreen (IIH6); 0% Pro5, 100% B10-LARGE cell signal. AID 624168. activation, % at 10 µM;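 active means activation of at least 8% versus controls, or a plate z-score of at least 8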;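 further: Pro5 are CHO cells carrying HIG-tagged alpha-DG that lacks glycosylation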
# CRFR2-BP antag: CRF-BP/CRF-R2 complex antagonism. inhibition, % at 11.8 µM. 350,000 tested, 0.59% active. HEK293 CRF-R2/CRF-BP, CRF-induced calcium fluorescence;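 active means inhibition of the ligand-induced calcium signal above about 50% at the single tested concentration, limit read from the data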
# H9c2 protect: modulators protecting cardiomyocytes from myocardial damage; H9c2 cardiomyocytes, H2O2 injury protection, ATPLite, 2 h; protection from H2O2 cell death, % at 20 µM; 360,000 tested, 0.63% active;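 active means compounds giving at least 50% protection of heart cells from peroxide-induced death in the single-dose screen, raw or plate-pattern-corrected value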;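 further: 0% = DMSO wells with peroxide and 100% = DMSO wells without peroxide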
# CRFBP-R2 agonist: agonists of human CRF-binding protein/CRF-R2 receptor complex. HEK293 CRF-R2/CRF-BP, calcium dye fluorescence (FLIPR); percent of saturating CRF peptide response. activation, % at 13.2 µM. 350,000 tested, 0.46% active. AID 588473;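 active means activation of at least 50%, plus an integration ratio under a set limit after plate pattern correction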;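 further: plate controls were neutral control wells without compound for no effect and CRF at EC100 for full effect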
# PfG6PD inh: PfG6PD (Plasmodium falciparum) enzyme inhibition; PfGluPho enzyme, NADPH resazurin-diaphorase fluorescence; inhibition, % at 20 µM; 350,000 tested, 0.78% active;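 active means inhibition reaching at least a set limit at 20 µM in the primary screen, cut at about 59% in these data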;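 further: 0% = DMSO wells with substrate and 100% = DMSO wells lacking glucose-6-phosphate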
# FAS-TE inh conf: confirmation of human fatty acid synthase thioesterase inhibitors; shares compounds with FAS TE block; recombinant FAS-TE, OMFH fluorogenic substrate, fluorescence; inhibition, % at 15 µM; 2,300 tested, 45% active;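 active means compounds inhibiting the enzyme by at least 50% at 15 µM in any one of the replicates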;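 further: 0% = enzyme with DMSO only and 100% = wells lacking enzyme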
# Active calls of the source: *; nt = no result given. Shown are actives, neighbours in structure and some others; about 3.2% of the full set was active somewhere.
SMILES,FAS TE block,aDG glyco act,CRFR2-BP antag,H9c2 protect,CRFBP-R2 agonist,PfG6PD inh,FAS-TE inh conf
C[C@]12C(=O)N(c3cccc(Cl)c3)C(=O)N1[C@@H]1c3ccccc3OC[C@@H]1[C@H]2c1ccccc1,58*,0,-2,-3,4,8,35
COCCCn1c(=NC(C)=O)c(C#N)cc2c(=O)n3cccc(C)c3nc21,18,0,0,7,7,45,nt
CCN1C(=O)[C@H]2[C@@H](c3ccc(C)cc3)N3C(=O)N(c4ccc(C)cc4)C(=O)[C@@]3(Cc3ccc(Cl)cc3)[C@H]2C1=O,60*,0,-10,-2,4,6,20
O=C(NC(=S)Nc1ccc2c(c1)OCCO2)c1cccc2ccccc12,56*,0,-31,-16,0,15,24
COc1ccc(NC(=O)c2nc(S(=O)(=O)Cc3cccc(C)c3)ncc2Cl)c(OC)c1,2,0,31,-11,1,-3,nt
Cc1c(NC(=O)COC(=O)c2cccc(F)c2)c(=O)n(-c2ccccc2)n1C,-8,0,1,6,0,-3,nt
COc1ccc(N2C(=O)N3[C@H](c4ccc(Br)cc4)[C@@H]4C(=O)N(C(C)(C)C)C(=O)[C@@H]4[C@]3(Cc3ccccc3)C2=O)cc1,71*,0,-8,16,7,-1,40
COc1ccc([C@@H]2[C@@H]3C(=O)N(C(C)(C)C)C(=O)[C@@H]3[C@]3(Cc4ccccc4)C(=O)N(c4cccc(Cl)c4)C(=O)N23)cc1,79*,1,-7,-1,2,15,9
N#Cc1cc(Cl)c(N2CCOCC2)cc1C#N,38,0,3,0,0,4,nt
O=C(Nc1ccc(OC(F)(F)F)cc1)Nc1cccc([N+](=O)[O-])c1,73*,-1,36,-16,21,46,49*
CN(C)CCCNC(=O)CC1C[C@H](C(=O)N2CCOCC2)[C@@]2(CCC3CCCC3)c3[nH]c4ccccc4c3CCN2C1=O (stereo partly specified),78*,0,-23,-23,5,-1,86*
COc1ccc(/C=N/N2C(=O)CN(C(=O)c3ccccc3)C2c2ccc(OC)cc2)cc1 (stereo unspecified),26,0,-17,2,0,2,nt
C[C@H]1CN([C@@H](C)CO)C(=O)c2cccc(NC(=O)Nc3ccc(C(F)(F)F)cc3)c2O[C@@H]1CN(C)S(=O)(=O)c1ccc(Cl)cc1,58*,2,-8,-8,2,30,-1
Cc1cc(Br)ccc1NC(=O)C(C)c1ccc([N+](=O)[O-])cc1 (stereo unspecified),56*,0,-25,-6,1,11,51*
Cc1[nH]n(-c2ccc(Cl)cc2)c(=O)c1C=Nc1ccc(S(=O)(=O)N2CCOCC2)cc1,63*,0,0,-8,0,-1,16
O=C(CSc1ncnc2c1cnn2-c1ccccc1)NC1CCS(=O)(=O)C1 (stereo unspecified),64*,0,8,-4,2,13,72*
CCOC(=O)c1nc2c(ccc3ccccc32)cc1C,26,0,0,-2,-1,-6,nt
COc1ccc([N+](=O)[O-])cc1NC(=O)C(C)OC(=O)/C=C/c1ccco1 (stereo unspecified),62*,0,1,-4,3,4,59*
COc1ccccc1C(=O)NCC(=O)OCC(=O)Nc1ccc2[nH]c(=O)[nH]c2c1,-6,0,4,14,-1,9,nt
O=C(NC(NC(=O)c1ccccc1)c1cccc([N+](=O)[O-])c1)c1ccccc1,-2,0,-4,1,-3,2,nt
CC(C)Sc1nc2sccc2c(=O)n1-c1ccccc1,11,0,12,-8,0,-5,nt
COc1ccc(C(=O)COC(=O)c2cc(S(=O)(=O)N3CCCCC3)ccc2N2CCOCC2)c(OC)c1,73*,0,5,3,1,11,3
Cc1ccc2nc(NC(=O)C3CCN(S(=O)(=O)c4cccs4)CC3)sc2c1,68*,2,-15,-8,10,10,30
Cc1ccc2nc(C)cc(SCC(=O)N/N=C/c3ccco3)c2c1,-3,0,0,5,0,7,nt
COc1cc(/C=C(/C#N)c2nc3ccccc3[nH]2)ccc1OCC(=O)Nc1ccccc1C,-1,0,-9,15,1,-4,nt
SMILES,FAS TE block,aDG glyco act,CRFR2-BP antag,H9c2 protect,CRFBP-R2 agonist,PfG6PD inh,FAS-TE inh conf
COc1ccc(NC(=O)CN(c2ccc([N+](=O)[O-])cc2)S(=O)(=O)c2ccccc2)cc1,64*,0,0,9,-2,5,74*
O=C(CCc1nnc(COc2ccccc2)o1)NCc1ccccc1C(F)(F)F,-1,0,1,-6,-2,7,nt
COc1cc2c(c(Br)c1N)-c1cc(Br)c(N)cc1C2=O,2,-1,1,-2,4,-6,nt
O=[N+]([O-])c1ccc(Cl)c(-c2ccc(/C=N/n3cnnc3)o2)c1,11,0,-16,5,-13,8,nt
COc1cc(CNn2c(C)n[nH]c2=S)cc(Cl)c1OCC(=O)NC(C)(C)C,-6,0,-1,-3,0,42,nt
CN(Cc1ccccc1)C(=O)COC(=O)c1cc([N+](=O)[O-])ccc1N1CCOCC1,92*,0,1,8,2,11,91*
O=C1CC(N2CCN(c3ccc(S(=O)(=O)N4CCOCC4)cc3)CC2)C(=O)N1Cc1ccccc1 (stereo unspecified),56*,0,-6,-21,-1,-4,65*
CSc1nsc(SCC(=O)Nc2ccc(C(=O)O)cc2)n1,-2,0,-4,1,1,-23,nt
Clc1cccc(CN2CCN(c3ncccn3)CC2)c1Cl,12,0,5,-1,0,6,nt
COC(=O)c1c(-c2ccccc2OC)sc2cc3c(cc12)OCO3,26,0,16,-17,0,1,nt
O=C(CNc1ccccc1)N/N=C/c1cc([N+](=O)[O-])ccc1N1CCCC1,52*,1,1,18,-2,20,29
CC(C)C(NC(=O)C12CC3CC(CC(C3)C1)C2)C(=O)N/N=C/C1=C(N2CCOCC2)C(=C\c2cccc([N+](=O)[O-])c2)/CC1 (stereo unspecified),64*,0,25,-4,-1,-31,14
Cc1nn(Cc2ccc([N+](=O)[O-])cc2)c(=O)n1N(C)c1ncc(C(F)(F)F)cc1Cl,79*,0,11,3,7,13,65*
